Outcome and AC50 data for 28 compounds are collected here from PubChem BioAssay (EPA / NIEHS).

The nature of experiment [1]: CCTE_Shafer_MEA_acute_spike_number: CCTE's Neural Acute Assay for Total Number of Spikes, Shafer Lab (AID 2284008).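 On AC50: curve fitted for decrease in spike count so AC50 reflects inhibitors.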 An outline of the steps: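 Total spike count from 40 min recordings before and during compound exposure (0.03-40 uM), given as per-well percent change. Cortical cultures from rat, DIV 13 or 15, 37 C; adaptive detection threshold 8x rms noise.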
The nature of experiment [2]: CCTE_Shafer_MEA_acute_firing_rate_mean: CCTE's Neural Acute Assay for Mean Firing Rate, Shafer Lab (AID 2284009).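 Further: analyzed for loss of signal so actives lower firing rate relative to DMSO.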 An outline of the steps: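 Percent change in well-mean firing rate was derived from extracellular spikes detected at 8x rms noise (300-5000 Hz band-pass) before and after a 40-min compound exposure. Cultures were primary rat cortical neurons, tested at 0.03-40 uM.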

Experiment [3] can be described thus: CCTE_Harrill_HTTr_Viability_MCF7: CCTE's 6-hour Cell Viability Assessment for the High-Throughput Transcriptomics (HTTr) Platform, in MCF-7 cells cultured in DMEM + 10% fetal bovine serum, Harrill Lab (AID 2284010). The method, boiled down: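 Cells were dosed with chemicals in an eight-point dilution series, imaged 6 hours later for propidium iodide uptake, and the endpoint was analyzed by bidirectional fitting against DMSO as negative control.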

A short description of experiment [4]: CCTE_Harrill_HTTr_Apoptosis_MCF7: CCTE's 6-hour Apoptosis Assessment for the High-Throughput Transcriptomics (HTTr) Platform, in MCF-7 cells cultured in DMEM + 10% fetal bovine serum, Harrill Lab (AID 2284011). An outline of the steps: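 High-content imaging of CellEvent Caspase 3/7 Green signal follows a six-hour exposure, with eight concentrations per chemical. MCF-7 cells grown in DMEM plus 10% fetal bovine serum; activity fitted in both directions against DMSO.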

Experiment [5] in a line: CCTE_Harrill_HTTr_CellCount_MCF7: CCTE's Cell Proliferation Assessment for the High-Throughput Transcriptomics (HTTr) Platform, Harrill Lab (AID 2284012; active means hit-call score of the fitted dose curve at least 0.9, where 1 is the maximum;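 further: cells exposed to compound for six hours; intended direction is loss of nuclei count meaning fewer cells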). The method, boiled down: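 Chemicals in eight-point dilution series are added to MCF-7 cells for six hours, nuclei are stained with Hoechst and imaged, and per-well nuclei counts are fitted in both directions relative to DMSO controls.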

Experiment [6] in a line: CCTE_Shafer_MEA_acute_burst_number: CCTE's Neural Acute Assay for Single-Electrode Bursts, Shafer Lab (AID 2284013). The method, boiled down: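 Spontaneous network activity of primary rat cortical neurons was recorded extracellularly on microelectrode arrays at 37 C, with 40-min periods before and during exposure to 0.03-40 uM compound on DIV 13 or 15.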
Experiment [7] in a line: CCTE_Shafer_MEA_acute_burst_duration_mean: CCTE's Neural Acute Assay for Mean Burst Duration, Shafer Lab (AID 2284014).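 Further: hits are decreases in mean burst duration relative to DMSO controls.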 An outline of the steps:
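Read-out is the per-well percent change in mean burst duration (first to last spike within a single-electrode burst) between 40-min recordings before and after compound. Cultures were primary rat cortical neurons on MEAs, dosed at 0.03-40 uM on DIV 13 or 15.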

Experiment [8] in a line: CCTE_Shafer_MEA_acute_per_burst_spike_number_mean: CCTE's Neural Acute Assay for Average Number of Spikes Per Burst, Shafer Lab (AID 2284015).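 Further: hits are decreases in mean spikes per burst versus baseline.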 The method, boiled down:
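We recorded spontaneous network firing of rat cortical neurons for 40 min before and 40 min during exposure to compound at 0.03-40 uM, at 37 C. Spikes were detected adaptively at 8x rms noise, and the change in average spikes per burst was fitted against DMSO.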

The nature of experiment [9]: CCTE_Shafer_MEA_acute_interburst_interval_mean: CCTE's Neural Acute Assay for Mean Interburst Interval, Shafer Lab (AID 2284016).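 Further: percent change of mean interburst interval versus each well's own pre-dose baseline; curves fitted for decrease in interburst interval relative to DMSO.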 An outline of the steps: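 MEA recording of spontaneous network bursting in primary rat cortical cultures; mean interburst interval was compared before and after a 40-min compound exposure (0.03-40 uM) and expressed as percent change, relative to DMSO.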

Experiment [10] is described as follows: CCTE_Shafer_MEA_acute_burst_percentage_mean: CCTE's Neural Acute Assay for Percentage of Spikes in a Burst, Shafer Lab (AID 2284017).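 On AC50: curve fitted for loss of signal so potency reflects decreased burst percentage.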 The method, boiled down:
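Compounds were tested at 0.03-40 uM on primary rat cortical neuron networks grown over microelectrodes, with at least three wells per compound. Spontaneous firing was recorded for 40 min before and 40 min after dosing, and the change in burst percentage was computed per well.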

Experiment [11] can be described thus: CCTE_Shafer_MEA_acute_burst_percentage_std: CCTE's Neural Acute Assay for Standard Deviation of Burst Percentage, Shafer Lab (AID 2284018).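 Further: fitted in the negative direction so actives lower burst percentage SD.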 An outline of the steps: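 Value is percent change from baseline in the across-electrode SD of spikes-in-bursts percentage, wells with >/= 10 active electrodes. Acute 40-min exposure to 0.03-40 uM on DIV 13 or 15 rat cortical cultures, recorded at 37 C after 40-min baseline.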

A short description of experiment [12]: CCTE_Shafer_MEA_acute_per_network_burst_spike_number_mean: CCTE's Neural Acute Assay for Average Number of Spikes in a Network Burst, Shafer Lab (AID 2284019).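 On AC50: curve fitted for loss of signal so actives reduce spikes per network burst.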 An outline of the steps: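 Read-out is mean spike count per network burst, taken as percent change between a 40-min pre-exposure and a 40-min post-exposure recording per well. Rat primary cortical neurons on MEAs at 37 C, DIV 13 or 15; compounds at 0.03-40 uM.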

Experiment [13] is described as follows: CCTE_Simmons_MITO_max_resp_rate: CCTE's HepG2 Seahorse XF Respirometric Screening Assay at Maximal Respiratory State [uncoupled], Simmons Lab (AID 2284002). Particulars: actives raise or lower the signal. The method, boiled down:
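Maximal (FCCP-uncoupled) respiration rate in HepG2, from Seahorse kinetic OCR over 72 min at 6 min cycles. Compounds at 125 nM–100 uM final, 7 points, three biological replicates; both directions fit relative to DMSO.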

Experiment [14] in a line: CCTE_Simmons_MITO_inhib_resp_rate: CCTE's HepG2 Seahorse XF Respirometric Screening Assay at Inhibited Respiratory State [full ETC block], Simmons Lab (AID 2284006). Particulars: actives raise or lower the signal. The method, boiled down: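 Compound injected onto HepG2 cells (125 nM–100 uM final, 7 points); FCCP then rotenone/antimycin A added. Oxygen consumption read every 6 min (3 min mix, 3 min measure) for 72 min. Inhibited-state OCR fitted against DMSO.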

A short description of experiment [15]: CCTE_Simmons_MITO_viability: CellTiter-Glo Viability Assessment for CCTE's HepG2 Seahorse XF Respirometric Screening Assay [post-hoc], Simmons Lab (AID 2284007; active means hit-call score of the fitted dose curve at least 0.9, where 1 is the maximum). An outline of the steps: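 After the Seahorse oxygen-consumption sequence (basal, FCCP, rotenone/antimycin A; 72 min total), HepG2 viability was scored as ATP content by bioluminescence. Chemicals ran at seven concentrations up to 100 uM final for 90 min.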
A general note: In ATP-based viability assays light output follows the ATP content of the culture.

The nature of experiment [16]: CCTE_Simmons_MITO_basal_resp_rate: CCTE's HepG2 Seahorse XF Respirometric Screening Assay at Basal Respiratory State, Simmons Lab (AID 2284001). The note with it: actives raise or lower the signal. The method, boiled down:
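HepG2 respirometry; 7-pt titration 125 nM–100 uM final; kinetic OCR at 6 min intervals for 72 min; n=3 biological, technical singles; DMSO baseline, gain or loss fit; fenpyroximate (decrease) and 2,4-DNP (increase) controls.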

By AC50 is commonly meant the concentration at which the activity in the assay is half-maximal.

Records with an inconclusive call do not appear. Activity calls are given as the source filed them. How the source made its calls, unless noted: active means hit-call score of the fitted dose curve at least 0.9, where 1 is the maximum; inactive means score below 0.9.

For `CCc1cnc(C2=NC(C)(C(C)C)C(=O)N2)c(C(=O)O)c1` (centres undefined), the call in experiment [1], in [2], in experiment [3], in experiment [4], in experiment [5] and in [6] was inactive. The call in experiment [7], in [8], in experiment [9], in [10], in experiment [11] and in experiment [12] was inactive.
For `CCOP(=S)(OCC)Oc1ccc2c(C)c(Cl)c(=O)oc2c1`, the AC50 in experiment [1] is 1.85 µM (active); in [2], 1.85 µM (active); in [6], 1.94 µM (active); in experiment [8], 3.98 µM (active); in experiment [9], 4.19 µM (active); in experiment [10], 3.9 µM (active). Besides, in experiment [12], the AC50 is 1.99 µM (active). Besides, the result in experiment [3], in experiment [5], in experiment [7] and in experiment [11] was inactive.
Consider `CNC(=O)Oc1cccc2c1OC(C)(C)O2`, for which the outcome in experiment [3] and in [5] was inactive.
As to `CN1COCN(Cc2cnc(Cl)s2)C1=N[N+](=O)[O-]`, the compound was classed as inactive in experiment [1], in experiment [2], in experiment [3], in [6], in experiment [7] and in experiment [8]. Further, the compound was classed as inactive in [9], in [10], in experiment [11] and in experiment [12].
On to `CN(C)NC(=O)CCC(=O)O`, for which the compound was classed as inactive in [1], in experiment [2], in experiment [3], in experiment [4], in experiment [6] and in experiment [7]. Further, the outcome in experiment [8], in experiment [9], in experiment [10], in experiment [11] and in experiment [12] was inactive.
Regarding `COP(=O)(OC)C(O)C(Cl)(Cl)Cl` (centres undefined), the call in experiment [1], in experiment [2], in [3], in experiment [5], in experiment [6] and in [7] was inactive. Also, the outcome in experiment [9], in experiment [10] and in [11] was inactive. The figures for the AC50 in experiment [8] and in experiment [12] were 2.15 µM (active) and 15 µM (active), respectively.
For `COc1cc(OC)nc(Sc2cccc(Cl)c2C(=O)O)n1`, the call in [1], in [2], in [3], in experiment [4], in [6] and in [7] was inactive. Further, the compound was classed as inactive in experiment [8], in experiment [9], in experiment [10], in experiment [11] and in [12].
In the case of `CC(=NC#N)N(C)Cc1ccc(Cl)nc1`, the compound was called inactive in experiment [1], in experiment [2], in [3], in [4], in experiment [5] and in experiment [6]. For the same compound, the result in experiment [7], in experiment [8], in experiment [9], in experiment [10], in [11] and in experiment [12] was inactive.
Take `S=C1NCCN1`: the outcome in experiment [3] and in [4] was inactive.
On to `CNc1cnn(-c2cccc(C(F)(F)F)c2)c(=O)c1Cl`, for which the result in experiment [3] and in [5] was inactive.
`CC(Oc1cccc(Cl)c1)C(=O)O` (centres undefined): in experiment [3], the result was inactive.
Turning to `CC1=NNC(=O)N(/N=C/c2cccnc2)C1`, the compound was classed as inactive in [1], in experiment [2], in experiment [3], in experiment [4], in experiment [5] and in [6]. The call in [7], in experiment [8], in experiment [9], in experiment [10], in experiment [11] and in experiment [12] was inactive.
On to `CCC(=NOC/C=C/Cl)C1=C(O)CC(C2CCOCC2)CC1=O` (centres undefined), for which, in experiment [3], the outcome was inactive.
`CCOP(=O)(OCC)Oc1cc(C)nc(C(C)C)n1`: the result in [3] and in [5] was inactive.
For `CCOC(=O)CC(SP(=O)(OC)OC)C(=O)OCC` (centres undefined), the compound was called inactive in [1], in [2], in experiment [3], in experiment [4], in experiment [6] and in experiment [7]. In addition, the call in [8], in experiment [9], in experiment [10], in [11] and in [12] was inactive.
For `O=C(O)c1cc(Oc2ccc(C(F)(F)F)cc2Cl)ccc1[N+](=O)[O-]`, in experiment [13], the AC50 was 32.9 µM (active). For the same compound, the compound was classed as inactive in experiment [14], in experiment [15], in [1], in experiment [2], in experiment [3] and in experiment [4]. Also, the result in experiment [5], in experiment [6], in [7], in experiment [8], in experiment [9] and in experiment [10] was inactive. Also, the result in experiment [11] and in experiment [12] was inactive.
Regarding `C#CC(C)(C)NC(=O)c1cc(Cl)cc(Cl)c1`, the outcome in [3] and in experiment [4] was inactive.
Take `CNC(=O)ON=C(C)SC`: the outcome in experiment [3] and in experiment [4] was inactive.
With `CCCCN(CC)c1c([N+](=O)[O-])cc(C(F)(F)F)cc1[N+](=O)[O-]`, in experiment [3], the result was inactive.
Take `CN(C)C(=O)Nc1cccc(C(F)(F)F)c1`: the outcome in experiment [3] and in experiment [4] was inactive.
With `Cc1ccn2nc(S(=O)(=O)Nc3c(F)cccc3F)nc2n1`, the compound was called inactive in [1], in experiment [2], in experiment [3], in experiment [6], in [7] and in [8]. Besides, the compound was called inactive in experiment [9], in [10], in experiment [11] and in [12].
With `Cc1cc(C2CC2)nc(Nc2ccccc2)n1`, the result in experiment [3] and in [5] was inactive.
With `CCCCSP(=O)(SCCCC)SCCCC`, the result in experiment [3] was inactive.
As for `CCOP(=S)(OCC)Oc1cc(C)nc(C(C)C)n1`, the outcome in experiment [3] and in [5] was inactive.
`CCCSP(=O)(OCC)Oc1ccc(Br)cc1Cl` (centres undefined): the result in experiment [16], in experiment [14], in experiment [3] and in experiment [5] was inactive.
`CCOP(=S)(OCC)Oc1ccc([N+](=O)[O-])cc1`: the outcome in experiment [3] and in [5] was inactive.
Consider `CCOP(=O)(SC(C)CC)N1CCSC1=O` (centres undefined), for which the outcome in experiment [3] and in experiment [4] was inactive.
Regarding `Nc1nc(N)nc(NC2CC2)n1`, the outcome in [3], in [4] and in experiment [5] was inactive.
